Measurements from PubChem BioAssay (NCATS).
Results filed as inconclusive are left out. Where a call stands in place of a potency, no number is given. Active and inactive are the calls of the source. Calls follow the shape of the dose curve; as a rule, active = well fitted curve in the direction sought with a large enough effect; inconclusive = small, poorly fitted or top-dose-only effect, or another doubt; inactive = no such curve, though single readings can be large; an effect the other way counts as inactive or inconclusive.

Tested on: not listed separately
Experiment: Cell Viability - LYMP2-022 (AID 987); also: nearly all actives have a fitted effect of over 55% in size; also: potency is read from the fitted curve at half-maximal effect
Conditions: LYMP2-022 lymphoblastoid cell viability; series mostly up to 92.2 µM
In short: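 qHTS: human lymphoblastoid cells 2500/well; 5 hr 37 C; cpd added; 24 hr 37 C; CellTiter-Glo, 30 min RT; luminescence. AC50 via Hill fit; tetraoctylammonium bromide positive ctrl.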

Question: With `COc1ccc2c(c1OC)C(=O)OC2C1c2cc3c(cc2CCN1C)OCO3` (stereo not given) as the compound, how does the Potency read?
Answer: inactive

Question: For `NNC(N)=O`, which Potency is on record?
Answer: inactive

Question: Which Potency does the source give for `O=C1C=CC(=O)C=C1` here?
Answer: 39.8 µM (active)

Tested on: not listed separately
Experiment: Cell Viability - LYMP2-024 (AID 988); also: nearly all actives have a fitted effect of over 60% in size; also: potency is read from the fitted curve at half-maximal effect
Conditions: LYMP2-024 lymphoblastoid cell viability; series mostly up to 92.2 µM
In short: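 Steps: seed 2500 cells/well, 5 hr 37 C; add compound, 24 hr 37 C; add CellTiter-Glo, 30 min room temperature; read luminescence. AC50 derived by Hill modelling of concentration-dependent ATP loss.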

Question: Which Potency does the source give for `COc1ccc2c(c1OC)C(=O)OC2C1c2cc3c(cc2CCN1C)OCO3` (stereo not given) here?
Answer: inactive

Question: Which Potency does the source give for `NNC(N)=O` here?
Answer: inactive

Question: For `O=C1C=CC(=O)C=C1`, which Potency is on record?
Answer: 31.6 µM (active)

Tested on: not listed separately
Experiment: Cell Viability - LYMP2-026 (AID 989);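 also: cells exposed to compound for 24 h at 37 °C; nearly all actives have a fitted effect of over 50% in size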
Conditions: LYMP2-026 lymphoblastoid cell viability, qHTS; series mostly up to 92.2 µM
In short: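 Luminescent ATP signal (CellTiter-Glo, 30 min room temperature) measures viable lymphoblastoid cells after 24 hr compound treatment at 37 C. Decreased ATP reflects acute toxicity; AC50 values come from Hill-equation modeling.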

Question: Which Potency does the source give for `COc1ccc2c(c1OC)C(=O)OC2C1c2cc3c(cc2CCN1C)OCO3` (stereo not given) here?
Answer: inactive

Question: For `NNC(N)=O`, which Potency is on record?
Answer: inactive

Question: With `O=C1C=CC(=O)C=C1` as the compound, how does the Potency read?
Answer: inactive

Target: Alpha-galactosidase A (Homo sapiens) (UniProt P06280)
Sequence (P06280 whole entry, looked up): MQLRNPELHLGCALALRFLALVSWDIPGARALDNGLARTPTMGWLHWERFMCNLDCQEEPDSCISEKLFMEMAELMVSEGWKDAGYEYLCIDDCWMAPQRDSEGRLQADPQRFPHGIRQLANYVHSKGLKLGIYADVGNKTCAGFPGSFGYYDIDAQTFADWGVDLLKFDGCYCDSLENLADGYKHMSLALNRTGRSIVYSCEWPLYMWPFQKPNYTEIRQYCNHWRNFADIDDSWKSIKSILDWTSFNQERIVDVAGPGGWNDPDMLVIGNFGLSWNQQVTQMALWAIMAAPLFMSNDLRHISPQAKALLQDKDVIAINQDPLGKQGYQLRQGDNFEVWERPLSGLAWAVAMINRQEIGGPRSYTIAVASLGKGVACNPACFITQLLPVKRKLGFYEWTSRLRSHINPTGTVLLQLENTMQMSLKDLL
Experiment: Counterscreen for Glucocerebrosidase Inhibitors: qHTS Assay for Human alpha-Galactosidase at pH 4.5 (AID 992)
Conditions: purified enzyme, fluorogenic substrate; series mostly up to 76.9 µM
In short: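 Concentration-response curves (0.7 nM to 77 uM final) were modeled with the Hill equation to give AC50. Reactions: 2 nM enzyme, 80 uM fluorogenic alpha-galactoside, pH 4.5 citric acid buffer, 20 min, room temperature.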

Question: With `NCCc1c[nH]c2ccc(C(N)=O)cc12` as the compound, how does the outcome read?
Answer: inactive

Question: With `O=P(O)(O)C(Cl)(Cl)P(=O)(O)O` as the compound, how does the outcome read?
Answer: inactive

Question: For `C[N+]1(C)CCN(c2ccccc2)CC1`, which outcome is on record?
Answer: inactive

Question: For `CCCN(CCC)CCc1c[nH]c2ccc(C(N)=O)cc12`, which outcome is on record?
Answer: inactive

Question: With `C[N+](C)(C)CC#CCOC(=O)Nc1cccc(Cl)c1` as the compound, how does the outcome read?
Answer: inactive

Question: Which outcome does the source give for `CCCn1c(=O)c2[nH]c(C3CCCC3)nc2n(CCCOC(=O)c2ccc(S(=O)(=O)F)cc2)c1=O` here?
Answer: inactive

Question: Which outcome does the source give for `N#CC(C#N)=Cc1cc(O)c(O)c(O)c1` here?
Answer: inactive

Question: With `Nc1ccc(CCN2CCN(c3cccc(C(F)(F)F)c3)CC2)cc1` as the compound, how does the outcome read?
Answer: inactive

Question: For `O=c1c2ccccc2[se]n1-c1ccccc1`, which outcome is on record?
Answer: inactive

Question: With `O=C(O)c1cc[c]([Hg][Cl])cc1` as the compound, how does the outcome read?
Answer: inactive

Question: With `CNC(=O)OCC[N+](C)(C)C` as the compound, how does the outcome read?
Answer: inactive

Question: For `NCCc1ccc(S(=O)(=O)F)cc1`, which outcome is on record?
Answer: inactive

Question: Which outcome does the source give for `Cc1[nH]c2ccc(O)cc2c1CCN` here?
Answer: inactive

Question: Which outcome does the source give for `CN(N=O)c1cc(O)ccc1O` here?
Answer: inactive

Question: With `O=S1(=O)N(CCN2CC=C(c3c[nH]c4cc(F)ccc34)CC2)c2cccc3c2N1CCC3` as the compound, how does the outcome read?
Answer: inactive

Question: With `CCCn1c(C)c(C(=O)c2ccc3ccccc3c2)c2ccccc21` as the compound, how does the outcome read?
Answer: inactive

Question: Which outcome does the source give for `N[C@@H](Cn1oc(=O)[nH]c1=O)C(=O)O` here?
Answer: inactive

Question: With `CN1CCC(c2c[nH]c3ccc(O)cc23)CC1` as the compound, how does the outcome read?
Answer: inactive

Question: Which outcome does the source give for `NC(=O)COc1c(F)cc(SCCNS(=O)(=O)c2ccccc2)cc1F` here?
Answer: inactive

Question: With `NNC(N)=O` as the compound, how does the outcome read?
Answer: inactive

Question: With `O=C1C=CC(=O)C=C1` as the compound, how does the outcome read?
Answer: inactive

Question: For `CCCN(CCC)[C@@H]1CCc2cccc(O)c2C1`, which outcome is on record?
Answer: inactive

Question: For `CCCN(CCC)[C@H]1CCc2c(F)ccc(O)c2C1`, which outcome is on record?
Answer: inactive

Question: Which outcome does the source give for `CCCN(CCC)CCc1ccc(O)c(O)c1` here?
Answer: inactive

Tested on: not listed separately
Experiment: Cell Viability - LYMP1-002 - Assay at 24 hr (AID 993)
Conditions: LYMP1-002 lymphoblastoid cells viability; series mostly up to 92.2 µM
In short: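 Cells plated 2500/well, 5 hr 37 C; compounds added, 24 hr 37 C; CellTiter-Glo added, 30 min RT; luminescence read. Tetraoctylammonium bromide positive control. Hill-equation AC50.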

Question: For `COc1ccc2c(c1OC)C(=O)OC2C1c2cc3c(cc2CCN1C)OCO3` (stereo not given), which Potency is on record?
Answer: inactive

Question: Which Potency does the source give for `NNC(N)=O` here?
Answer: inactive

Question: Which Potency does the source give for `O=C1C=CC(=O)C=C1` here?
Answer: inactive

Tested on: not listed separately
Experiment: Cell Viability - LYMP1-002 - Assay at 40 hr (AID 994); also: nearly all actives have a fitted effect of over 60% in size
Conditions: LYMP1-002 lymphoblastoid cell viability; series mostly up to 92.2 µM
In short: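 Luminescent ATP signal served as the viability readout, with decreases taken as toxicity. Cells were treated with compounds across a concentration range for 40 hours at 37 C, and AC50 values came from standard Hill modeling.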

Question: For `COc1ccc2c(c1OC)C(=O)OC2C1c2cc3c(cc2CCN1C)OCO3` (stereo not given), which Potency is on record?
Answer: inactive

Question: Which Potency does the source give for `NNC(N)=O` here?
Answer: inactive

Question: For `O=C1C=CC(=O)C=C1`, which Potency is on record?
Answer: inactive

Target: alpha-glucosidase (Oryza sativa, rice) (UniProt Q653V4)
Experiment: Counterscreen for Glucocerebrosidase Inhibitors: qHTS Assay for Rice alpha-Glucosidase at pH 5.0 (AID 997)
Conditions: rice alpha-glucosidase enzyme activity; series mostly up to 76.9 µM
In short: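 Rice alpha-glucosidase (4 nM final) with 400 uM 4-methylumbelliferyl-alpha-D-glucopyranoside in citrate buffer pH 5.0, 20 min at room temperature, stopped at pH 10; fluorescence 365/440 nm, compounds 0.7 nM–77 uM, AC50 from Hill fits.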

Question: With `NCCc1c[nH]c2ccc(C(N)=O)cc12` as the compound, how does the outcome read?
Answer: inactive

Question: For `O=P(O)(O)C(Cl)(Cl)P(=O)(O)O`, which outcome is on record?
Answer: inactive

Question: For `C[N+]1(C)CCN(c2ccccc2)CC1`, which outcome is on record?
Answer: inactive

Question: For `CCCN(CCC)CCc1c[nH]c2ccc(C(N)=O)cc12`, which outcome is on record?
Answer: inactive

Question: Which outcome does the source give for `C[N+](C)(C)CC#CCOC(=O)Nc1cccc(Cl)c1` here?
Answer: inactive

Question: Which outcome does the source give for `CCCn1c(=O)c2[nH]c(C3CCCC3)nc2n(CCCOC(=O)c2ccc(S(=O)(=O)F)cc2)c1=O` here?
Answer: inactive

Question: For `N#CC(C#N)=Cc1cc(O)c(O)c(O)c1`, which outcome is on record?
Answer: inactive

Question: With `Nc1ccc(CCN2CCN(c3cccc(C(F)(F)F)c3)CC2)cc1` as the compound, how does the outcome read?
Answer: inactive

Question: With `O=c1c2ccccc2[se]n1-c1ccccc1` as the compound, how does the outcome read?
Answer: inactive

Question: Which outcome does the source give for `O=C(O)c1cc[c]([Hg][Cl])cc1` here?
Answer: inactive

Question: With `CNC(=O)OCC[N+](C)(C)C` as the compound, how does the outcome read?
Answer: inactive

Question: Which outcome does the source give for `NCCc1ccc(S(=O)(=O)F)cc1` here?
Answer: inactive

Question: With `Cc1[nH]c2ccc(O)cc2c1CCN` as the compound, how does the outcome read?
Answer: inactive

Question: For `CN(N=O)c1cc(O)ccc1O`, which outcome is on record?
Answer: inactive

Question: For `O=S1(=O)N(CCN2CC=C(c3c[nH]c4cc(F)ccc34)CC2)c2cccc3c2N1CCC3`, which outcome is on record?
Answer: inactive

Question: With `CCCn1c(C)c(C(=O)c2ccc3ccccc3c2)c2ccccc21` as the compound, how does the outcome read?
Answer: inactive

Question: For `N[C@@H](Cn1oc(=O)[nH]c1=O)C(=O)O`, which outcome is on record?
Answer: inactive

Question: Which outcome does the source give for `CN1CCC(c2c[nH]c3ccc(O)cc23)CC1` here?
Answer: inactive

Question: For `NC(=O)COc1c(F)cc(SCCNS(=O)(=O)c2ccccc2)cc1F`, which outcome is on record?
Answer: inactive

Question: Which outcome does the source give for `NNC(N)=O` here?
Answer: inactive

Question: For `O=C1C=CC(=O)C=C1`, which outcome is on record?
Answer: inactive

Question: For `CCCN(CCC)[C@@H]1CCc2cccc(O)c2C1`, which outcome is on record?
Answer: inactive

Question: Which outcome does the source give for `CCCN(CCC)[C@H]1CCc2c(F)ccc(O)c2C1` here?
Answer: inactive

Question: Which outcome does the source give for `CCCN(CCC)CCc1ccc(O)c(O)c1` here?
Answer: inactive

Target: Alpha-galactosidase (Coffea arabica) (UniProt Q42656)
Sequence (Q42656 whole entry, looked up): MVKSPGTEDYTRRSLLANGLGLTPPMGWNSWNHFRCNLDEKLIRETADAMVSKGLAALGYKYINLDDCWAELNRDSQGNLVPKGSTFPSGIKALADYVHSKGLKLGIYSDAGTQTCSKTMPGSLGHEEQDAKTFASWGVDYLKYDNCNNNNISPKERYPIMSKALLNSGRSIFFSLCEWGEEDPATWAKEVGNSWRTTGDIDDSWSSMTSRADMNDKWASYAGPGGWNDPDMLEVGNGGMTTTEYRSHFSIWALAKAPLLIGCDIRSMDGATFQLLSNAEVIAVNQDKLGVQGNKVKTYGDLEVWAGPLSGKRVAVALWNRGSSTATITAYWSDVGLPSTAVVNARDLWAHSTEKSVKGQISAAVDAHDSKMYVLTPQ
Experiment: Counterscreen for Glucocerebrosidase Inhibitors: qHTS Assay for Coffee Bean alpha-Galactosidase at pH 5.9 (AID 998)
Conditions: coffee bean alpha-galactosidase enzyme assay; series mostly up to 76.9 µM
In short: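 Green coffee bean enzyme (2 nM) with 4-methylumbelliferyl alpha-D-galactopyranoside (80 uM) in 50 mM citric acid, 0.005% Tween-20, pH 5.9, 20 min at room temperature; compounds 0.7 nM–77 uM. Stopped at pH 10, fluorescence Ex365/Em440; Hill-fit AC50.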

Question: For `NCCc1c[nH]c2ccc(C(N)=O)cc12`, which outcome is on record?
Answer: inactive

Question: With `O=P(O)(O)C(Cl)(Cl)P(=O)(O)O` as the compound, how does the outcome read?
Answer: inactive

Question: With `C[N+]1(C)CCN(c2ccccc2)CC1` as the compound, how does the outcome read?
Answer: inactive

Question: Which outcome does the source give for `CCCN(CCC)CCc1c[nH]c2ccc(C(N)=O)cc12` here?
Answer: inactive

Question: For `C[N+](C)(C)CC#CCOC(=O)Nc1cccc(Cl)c1`, which outcome is on record?
Answer: inactive

Question: For `CCCn1c(=O)c2[nH]c(C3CCCC3)nc2n(CCCOC(=O)c2ccc(S(=O)(=O)F)cc2)c1=O`, which outcome is on record?
Answer: inactive

Question: Which outcome does the source give for `N#CC(C#N)=Cc1cc(O)c(O)c(O)c1` here?
Answer: inactive

Question: For `Nc1ccc(CCN2CCN(c3cccc(C(F)(F)F)c3)CC2)cc1`, which outcome is on record?
Answer: inactive

Question: For `CNC(=O)OCC[N+](C)(C)C`, which outcome is on record?
Answer: inactive

Question: Which outcome does the source give for `NCCc1ccc(S(=O)(=O)F)cc1` here?
Answer: inactive

Question: With `Cc1[nH]c2ccc(O)cc2c1CCN` as the compound, how does the outcome read?
Answer: inactive

Question: Which outcome does the source give for `CN(N=O)c1cc(O)ccc1O` here?
Answer: inactive

Question: Which outcome does the source give for `O=S1(=O)N(CCN2CC=C(c3c[nH]c4cc(F)ccc34)CC2)c2cccc3c2N1CCC3` here?
Answer: inactive

Question: Which outcome does the source give for `CCCn1c(C)c(C(=O)c2ccc3ccccc3c2)c2ccccc21` here?
Answer: inactive

Question: Which outcome does the source give for `N[C@@H](Cn1oc(=O)[nH]c1=O)C(=O)O` here?
Answer: inactive

Question: For `CN1CCC(c2c[nH]c3ccc(O)cc23)CC1`, which outcome is on record?
Answer: inactive

Question: With `NC(=O)COc1c(F)cc(SCCNS(=O)(=O)c2ccccc2)cc1F` as the compound, how does the outcome read?
Answer: inactive

Question: Which outcome does the source give for `NNC(N)=O` here?
Answer: inactive

Question: Which outcome does the source give for `O=C1C=CC(=O)C=C1` here?
Answer: inactive

Question: For `CCCN(CCC)[C@@H]1CCc2cccc(O)c2C1`, which outcome is on record?
Answer: inactive

Question: With `CCCN(CCC)[C@H]1CCc2c(F)ccc(O)c2C1` as the compound, how does the outcome read?
Answer: inactive

Question: For `CCCN(CCC)CCc1ccc(O)c(O)c1`, which outcome is on record?
Answer: inactive
